Molecules are shown by their SMILES. Out of some 320,000 compounds screened, about 2,100 (0.66%) were called active. Roughly 53% stayed inconclusive and do not appear here. Calls come from the whole dose curve; as a rule, active = well fitted inhibition curve with a large enough effect in the signal ratio, with a control signal flat (not every such curve was filed as active); inconclusive = small, poorly fitted or top-dose-only effect, or effect the other way, or a change in a side signal; inactive = flat fitted curve, though single readings scatter; the % refers to the signal ratio. The full list was thinned out, with actives kept by preference.
Potency is the fitted concentration of half-maximal effect.

This experiment in a line: qHTS Assay for Lipid Storage Modulators in Drosophila S3 Cells.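 For cell number change: cells counted by Cell Tracker Red CMTPX staining in the red channel.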 For lipid storage change, negative = inhibition: % is set by controls: 0 for no effect and ±100 for the full control effect. Particulars: BODIPY lipid droplet fluorescence, 18-24 h, cells fed with added oleic acid; cell number change: measured here: cell count max response; series mostly up to 46.1 µM; lipid storage change, negative = inhibition: at the top concentration. The method in brief:
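Drosophila S3 cells got compounds at several concentrations plus oleic acid (400 uM solution). Laser-scanning cytometry with 488 nm excitation read lipid droplets at 500-530 nm and cells at 575-640 nm. Percent activity was relative to 20 uM Triacsin C.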
For orientation: In qHTS, concentration-response curves come from the screen itself.
As to `COc1ccc(/C=C/C(=O)c2ccc(O)cc2)cc1`, the “lipid storage change, negative = inhibition” value was 0.146% (inactive) and the cell number change was found to be -13.4%. Turning to `COC(=O)c1c(NC(=O)CN2C(=O)NC3(CCCCC3C)C2=O)sc2c1CCC2` (configuration not stated), the Potency was 1.84 µM (active) and the cell number change was determined as 2.22%.

For the molecule `COc1ccccc1NS(=O)(=O)c1ccc2oc(SCc3ccc(F)cc3)nc2c1`, the result was inactive and the cell number change worked out at -19.8%. With `C/C(=C\c1ccco1)C1Nc2cccc3cccc(c23)N1`, the Potency was 18.4 µM (active) and the cell number change was determined as -14.8%.

With `Cc1ccc(F)c(NC=C2C(=O)OC(C)(C)OC2=O)c1`, the call was inactive and the cell number change came to -13.4%.

For `Cc1ccc2c(c1)S/C(=C\c1cccc[n+]1C)N2CCO`, the “lipid storage change, negative = inhibition” value was -8.13% (inactive) and the cell number change is -6.57%. As to `C=CCn1c(COc2cc(C)ccc2C(C)C)nnc1SCC(=O)c1c(N)n(C)c(=O)n(C)c1=O`, the “lipid storage change, negative = inhibition” value was 18.2% (inactive) and the cell number change is 25.2%. The like results for `CCC(C)NC(=O)[C@H]1N2C(=O)c3ccccc3C2SC1(C)C` (some centres not stated) were, in that order, -2.79% (inactive) and 25%. Turning to `CCCCNC(=O)CN(c1cc(C(F)(F)F)ccc1Cl)S(C)(=O)=O`, the “lipid storage change, negative = inhibition” value is 2.61% (inactive) and the cell number change turned out to be 5.68%. The like results for `Nc1c(N(CCC2=CCCCC2)C(=O)C2CC2)c(=O)[nH]c(=O)n1Cc1ccccc1` were, in that order, -4.29% (inactive) and 10.2%.

For `Cc1nc2ccccc2c(N)c1C(=O)/C=C/c1ccccc1`, the Potency is 14.6 µM (active) and the cell number change turned out to be -20.1%. For `CCOC(=O)NC(=O)CSc1cc(C)c2cc(C)cc(C)c2n1`, the outcome was inactive and the cell number change is -6.06%. Regarding `CC(=O)NC(Cc1ccccc1)C(=O)OCC(=O)c1ccc(F)cc1` (configuration not stated), the “lipid storage change, negative = inhibition” value was -27.4% (inactive). For `CC(=O)Nc1ccc(S(=O)(=O)Nc2nnc(C3CCCCC3)s2)cc1`, the Potency is 3.66 µM (active) and the cell number change is 6.53%. For the molecule `Cc1cc(C)n(C(=O)CCCC(=O)n2nc(C)cc2C)n1`, the “lipid storage change, negative = inhibition” value was 9.69% (inactive) and the cell number change is -1.02%. For `O=C(Nc1nnc(C2CC2)s1)c1cccc(S(=O)(=O)N2CC(c3ccccc3)CC2=O)c1` (configuration not stated), the lipid storage change, negative = inhibition was 14.3% [at 9.22 µM] (inactive). Turning to `O=C1NCCN1C(=O)c1cccc(Cl)c1`, the molecule was called inactive and the cell number change is 4.49%. `CN1C/C(=C\c2ccc(N3CCOCC3)cc2)C(=O)/C(=C/c2ccc(N3CCOCC3)cc2)C1`: the Potency is 7.31 µM (active) and the cell number change was -12.7%. As to `CCOC(=O)C1CCN(CC(=O)Nc2c(C(=O)OC)n(C)c3cccc(C)c23)CC1`, the “lipid storage change, negative = inhibition” value is 19% (inactive) and the cell number change is -3.82%. In the case of `CC(C)Oc1ccccc1C(=O)NC(CO)C(=O)O` (configuration not stated), the “lipid storage change, negative = inhibition” value is 7.17% (inactive) and the cell number change amounted to -13.9%. The like results for `O=C(N/N=C/c1c[nH]c2ccccc12)c1ccn(Cc2ccc(Cl)cc2Cl)n1` were, in that order, -4% (inactive) and -11.1%. For the molecule `CCC(=O)c1ccc(NC(C)=O)cc1O`, the “lipid storage change, negative = inhibition” value is -9.98% (inactive) and the cell number change is -16.5%. Consider `CC(=O)NCCC(=O)Nc1nc(-c2c[nH]c3ccccc23)cs1`, for which the Potency is 14.6 µM (active) and the cell number change was -1.21%. `CCCSc1ccc([C@@H]2[C@H]3C(=O)N(CC)C(=O)[C@H]3[C@]3(C(=O)OC)CCCN23)cc1OC`: the “lipid storage change, negative = inhibition” value was 14.4% (inactive) and the cell number change worked out at 11.7%.

With `CC1(OC(=O)CCc2ccccc2)C(=O)C=C2C=C(c3ccc(C#N)cc3)N(C3CCCCC3)C=C2C1=O` (configuration not stated), the “lipid storage change, negative = inhibition” value is 0.672% (inactive) and the cell number change is 20.5%. Taken in the same sequence, the figures for `CSc1ccc(CN(C)C(=O)CSCC(=O)Nc2cc(C)on2)cc1` were -15.8% (inactive) and 13.3%. As for `CCS(=O)(=O)CCSc1nc(C)cc(C)c1C#N`, the outcome was inactive and the cell number change is 5.68%. For the molecule `Cc1cc(NC(=O)CSCC(=O)Nc2nc3ccc(F)cc3s2)no1`, the Potency is 11.6 µM (active) and the cell number change is 9.73%.

Regarding `Clc1ccc(N2CCN(c3cnc4ccccc4n3)CC2)cc1`, the outcome was inactive and the cell number change stood at -5.19%.

On to `O=C(c1cccc2ccccc12)N1CCCCC1`, for which the Potency is 8.2 µM (active) and the cell number change was -5.25%. Regarding `Cc1ccc(S(=O)(=O)N2CCCCC2CCNC(=O)C(=O)NCc2ccccc2C)cc1` (configuration not stated), the Potency was 9.2 µM (active).

Take `CCC(c1nnc(SCC(=O)Nc2ccc(N3CCOCC3)cc2)n1Cc1ccccc1)N(C)C` (configuration not stated): the molecule was called inactive. Turning to `O=C(NC1CCCCC1)C(c1ccc(F)cc1)N(Cc1ccco1)C(=O)CN1C(=O)c2ccccc2S1(=O)=O` (configuration not stated), the “lipid storage change, negative = inhibition” value was -10.1% (inactive) and the cell number change was 11.1%. Taken in the same sequence, the figures for `Cc1nn(-c2ccc(N3CCOCC3)nn2)c(C)c1CCC(=O)NCc1ccc(F)cc1` were 10% (inactive) and 2.75%. Regarding `O=S(=O)(c1cccc(C(F)(F)F)c1)N1CCCC1c1cccnc1` (configuration not stated), the “lipid storage change, negative = inhibition” value was 9.53% (inactive) and the cell number change was 4.77%. The like results for `O=c1c2cnn(-c3ccccc3)c2ncn1Cc1ccccc1` were, in that order, 1.05% (inactive) and -12.8%. Turning to `O=C(OCc1nnc(-c2ccccc2)o1)c1cc(S(=O)(=O)N2CCOCC2)ccc1F`, the “lipid storage change, negative = inhibition” value is 14.7% (inactive) and the cell number change amounted to -16.6%. On to `COC(=O)Nc1ccc(S(=O)(=O)N2CCN(c3ccc(F)cc3)CC2)cc1`, for which the molecule was classed as inactive. For the molecule `CCNCc1cc(Br)c(OCC(=O)Nc2ccccc2)c(OC)c1`, the “lipid storage change, negative = inhibition” value is 7.44% (inactive) and the cell number change is 1.4%. For `O=C(N/N=C/c1nn(-c2ccccc2)cc1-c1ccc(Cl)cc1)c1ccncc1`, the “lipid storage change, negative = inhibition” value is -4.31% (inactive) and the cell number change is 11.9%. In the case of `O=C(COc1ccc(Cl)cc1)Nc1ccc(N2CCN(C(=O)c3ccco3)CC2)cc1`, the “lipid storage change, negative = inhibition” value was -3.43% (inactive) and the cell number change is -2.54%. Consider `CCN(c1cccc(C)c1)S(=O)(=O)c1cc(CN2C(=O)c3cccnc3C2=O)ccc1OC`, for which the Potency was 8.2 µM (active) and the cell number change amounted to 7.63%. As for `Cc1ccccc1OC(C)C(=O)N1CCC(Cc2ccccc2)CC1` (configuration not stated), the “lipid storage change, negative = inhibition” value was -2.98% (inactive) and the cell number change was determined as 12.1%. On to `COc1ccc(C(C(=O)NC2CCCC2)N(Cc2cccnc2)C(=O)Cc2cccs2)cc1OC` (configuration not stated), for which the “lipid storage change, negative = inhibition” value is -9.53% (inactive) and the cell number change was 6.84%. For the molecule `COc1ccc(/C=C2\SC(=Nc3ccccc3)NC2=O)cc1`, the “lipid storage change, negative = inhibition” value was -17.6% (inactive) and the cell number change is -6.61%. Taken in the same sequence, the figures for `CCOC(=O)c1csc(NC(=O)C(C)(C)C)n1` were -3.09% (inactive) and -3.51%.

The values above are taken from PubChem BioAssay AID2685 (National Center for Advancing Translational Sciences (NCATS), 2010).
